For some of these results: Potency and affinity values are given separately.
Key:
Set-up in all cases: scale not given: direction of the effect not stated beside the values
[1] = molecular target: Protein translocase subunit SecA (Escherichia coli (strain K12)) (UniProt P10408); test: Assay to Identify E. coli SecA ATPase Inhibitors; type: functional; conditions: 30 µM
[2] = molecular target: T1, Ubiquitin-activating enzyme e1, putative (Leishmania donovani (strain BPK282A1)) (UniProt E9BSI1); test: Leishmania donovani Ubiquitin Activating Enzyme (LdE1); type: functional; conditions: 30 µM
T1 sequence (whole entry): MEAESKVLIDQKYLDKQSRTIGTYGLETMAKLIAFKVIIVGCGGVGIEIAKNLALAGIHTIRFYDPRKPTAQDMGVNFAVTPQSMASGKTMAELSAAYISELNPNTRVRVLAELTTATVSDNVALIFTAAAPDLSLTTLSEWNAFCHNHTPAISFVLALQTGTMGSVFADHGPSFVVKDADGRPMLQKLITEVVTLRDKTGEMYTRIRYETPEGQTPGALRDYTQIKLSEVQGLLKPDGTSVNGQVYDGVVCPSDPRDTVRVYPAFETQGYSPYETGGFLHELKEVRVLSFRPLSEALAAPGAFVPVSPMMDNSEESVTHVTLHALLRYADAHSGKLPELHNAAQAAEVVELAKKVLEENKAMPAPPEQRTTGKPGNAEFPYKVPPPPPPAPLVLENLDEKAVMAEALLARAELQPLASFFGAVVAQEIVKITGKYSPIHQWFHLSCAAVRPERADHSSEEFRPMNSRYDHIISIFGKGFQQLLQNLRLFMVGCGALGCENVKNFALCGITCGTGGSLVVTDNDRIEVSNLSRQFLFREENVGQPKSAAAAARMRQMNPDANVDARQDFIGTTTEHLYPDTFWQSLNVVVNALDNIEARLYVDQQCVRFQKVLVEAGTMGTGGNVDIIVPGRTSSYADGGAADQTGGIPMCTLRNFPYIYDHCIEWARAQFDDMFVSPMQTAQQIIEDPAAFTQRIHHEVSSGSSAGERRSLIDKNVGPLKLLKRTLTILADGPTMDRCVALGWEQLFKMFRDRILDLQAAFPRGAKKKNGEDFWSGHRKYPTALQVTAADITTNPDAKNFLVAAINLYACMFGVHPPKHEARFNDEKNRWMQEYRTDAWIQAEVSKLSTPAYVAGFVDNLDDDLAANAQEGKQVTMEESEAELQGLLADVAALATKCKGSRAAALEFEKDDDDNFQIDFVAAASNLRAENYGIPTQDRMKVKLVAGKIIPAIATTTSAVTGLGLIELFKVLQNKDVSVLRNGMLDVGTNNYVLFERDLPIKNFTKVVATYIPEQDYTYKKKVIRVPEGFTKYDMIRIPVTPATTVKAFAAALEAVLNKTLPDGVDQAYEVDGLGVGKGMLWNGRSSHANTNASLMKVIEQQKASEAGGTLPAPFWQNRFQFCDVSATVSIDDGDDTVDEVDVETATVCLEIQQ

[3] = molecular target: AMP-activated protein kinase, AMPK (Homo sapiens) (UniProt P54646+O43741+P54619+Q9UGJ0+Q9Y478+Q13131+Q9UGI9); test: AMP-dependent Kinase enzyme assay. An in vitro enzyme assay that detects ADP turnover that is directly proportional to AMPK activity. This uses naive AMPK that is activated during the assay with MK-8722; type: functional; conditions: 30 µM
[4] = molecular target: Sialic acid-binding Ig-like lectin 9 (Homo sapiens) (UniProt Q9Y336); test: Hs-Siglec9 ALPHAscreen SOP 20170721; conditions: 10 µM
Sequence of Sialic acid-binding Ig-like lectin 9 (Homo sapiens) (Q9Y336 whole entry): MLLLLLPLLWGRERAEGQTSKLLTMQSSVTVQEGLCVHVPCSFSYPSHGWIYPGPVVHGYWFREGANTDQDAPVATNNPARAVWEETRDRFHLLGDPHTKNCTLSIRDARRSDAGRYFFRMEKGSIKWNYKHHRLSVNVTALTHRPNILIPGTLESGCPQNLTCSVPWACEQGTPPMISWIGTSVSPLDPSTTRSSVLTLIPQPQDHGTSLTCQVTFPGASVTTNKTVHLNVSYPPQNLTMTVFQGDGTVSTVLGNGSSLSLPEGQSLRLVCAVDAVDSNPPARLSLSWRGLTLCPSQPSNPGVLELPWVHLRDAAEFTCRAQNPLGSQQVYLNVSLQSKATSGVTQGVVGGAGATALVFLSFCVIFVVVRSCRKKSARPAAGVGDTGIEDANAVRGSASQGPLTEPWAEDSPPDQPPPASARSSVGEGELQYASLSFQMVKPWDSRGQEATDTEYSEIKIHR

Trypanosoma cruzi = test: Trypanosoma cruzi phosphomannomutase and mannose-1-phosphate guanylyltransferase assay; type: functional; conditions: 10 µM
[5] = molecular target: T2, Arginase-2, mitochondrial (Homo sapiens) (UniProt P78540); test: in vitro enzyme assay to detect the production of urea directly proportional to the activity of Arginase II; type: functional; conditions: 33.3 µM; further: in the data most compounds retested in dose-response had high values
T2 sequence (whole entry): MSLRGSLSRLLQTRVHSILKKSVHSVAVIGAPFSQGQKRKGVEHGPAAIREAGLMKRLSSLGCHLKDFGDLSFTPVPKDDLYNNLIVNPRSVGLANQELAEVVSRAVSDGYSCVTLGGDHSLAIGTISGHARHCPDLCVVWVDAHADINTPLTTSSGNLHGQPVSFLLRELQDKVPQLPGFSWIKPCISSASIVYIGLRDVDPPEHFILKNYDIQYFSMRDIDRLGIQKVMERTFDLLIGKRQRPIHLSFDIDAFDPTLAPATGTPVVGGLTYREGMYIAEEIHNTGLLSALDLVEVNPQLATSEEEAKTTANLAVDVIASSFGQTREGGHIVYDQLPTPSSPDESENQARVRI

[6] = molecular target: T3, Proteasome subunit beta (Trypanosoma cruzi) (UniProt O96673); test: Trypanosoma cruzi proteasome chymotrypsin-like activity (TcProtChymo) assay.; further: in the data most compounds retested in dose-response had high values; type: functional; conditions: 9.37 µM
T3 sequence (whole entry): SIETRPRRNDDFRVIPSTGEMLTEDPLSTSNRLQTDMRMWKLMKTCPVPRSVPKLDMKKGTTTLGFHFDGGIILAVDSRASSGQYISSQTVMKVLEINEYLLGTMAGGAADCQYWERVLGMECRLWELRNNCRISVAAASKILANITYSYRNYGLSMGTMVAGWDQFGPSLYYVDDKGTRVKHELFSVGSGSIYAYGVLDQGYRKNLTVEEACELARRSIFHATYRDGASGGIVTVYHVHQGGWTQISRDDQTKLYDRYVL

Homo sapiens = species on record: Homo sapiens; test: To identify inhibition of the IFN signalling (Jak-Stat) pathway via expression of an eGFP reporter gene under the control of an IFN-stimulated response element (ISRE) containing MxA promoter.; type: functional; conditions: 30 µM
[7] = molecular target: T4, Tyrosyl-tRNA synthetase, putative (Trypanosoma cruzi (strain CL Brener)) (UniProt Q4DSP6); test: Trypanosoma cruzi tyrosyl tRNA synthetase (TcYRS) _High Tyrosine SOP; type: functional; conditions: 30 µM; further: in the data most compounds retested in dose-response had high values
T4 sequence (whole entry): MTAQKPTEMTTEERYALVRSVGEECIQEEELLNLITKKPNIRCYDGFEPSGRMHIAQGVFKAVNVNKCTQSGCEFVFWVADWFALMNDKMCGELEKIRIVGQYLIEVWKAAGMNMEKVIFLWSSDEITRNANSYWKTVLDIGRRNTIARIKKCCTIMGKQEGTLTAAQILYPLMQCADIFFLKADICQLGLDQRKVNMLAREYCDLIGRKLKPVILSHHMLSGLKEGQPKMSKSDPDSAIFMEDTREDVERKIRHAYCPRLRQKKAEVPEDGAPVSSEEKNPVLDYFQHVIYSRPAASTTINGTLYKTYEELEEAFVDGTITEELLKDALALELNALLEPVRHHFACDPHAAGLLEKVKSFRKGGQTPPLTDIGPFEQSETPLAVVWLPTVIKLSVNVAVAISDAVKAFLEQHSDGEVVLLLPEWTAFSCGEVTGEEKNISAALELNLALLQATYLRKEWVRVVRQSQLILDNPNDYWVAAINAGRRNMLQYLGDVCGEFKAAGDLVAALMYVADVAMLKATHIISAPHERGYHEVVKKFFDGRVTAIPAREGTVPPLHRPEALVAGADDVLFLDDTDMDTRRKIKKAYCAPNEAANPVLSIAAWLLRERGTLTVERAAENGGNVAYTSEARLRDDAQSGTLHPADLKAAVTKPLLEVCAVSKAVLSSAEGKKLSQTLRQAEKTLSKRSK

[8] = molecular target: T4, Tyrosyl-tRNA synthetase, putative (Trypanosoma cruzi (strain CL Brener)); test: Trypanosoma cruzi tyrosyl tRNA synthetase (TcYRS) SOP; type: functional; conditions: 30 µM
[9] = molecular target: Chromo domain-containing protein 1 (Saccharomyces cerevisiae (strain ATCC 204508 / S288c) (Baker's yeast)) (UniProt P32657); test: ScCHD-1 Enzyme Inhibition Assay; type: functional; conditions: 30 µM; further: in the data most compounds retested in dose-response had high values
Sequence of Chromo domain-containing protein 1 (Saccharomyces cerevisiae (strain ATCC 204508 / S288c) (Baker's yeast)) (P32657 whole entry, the tested form may be a part): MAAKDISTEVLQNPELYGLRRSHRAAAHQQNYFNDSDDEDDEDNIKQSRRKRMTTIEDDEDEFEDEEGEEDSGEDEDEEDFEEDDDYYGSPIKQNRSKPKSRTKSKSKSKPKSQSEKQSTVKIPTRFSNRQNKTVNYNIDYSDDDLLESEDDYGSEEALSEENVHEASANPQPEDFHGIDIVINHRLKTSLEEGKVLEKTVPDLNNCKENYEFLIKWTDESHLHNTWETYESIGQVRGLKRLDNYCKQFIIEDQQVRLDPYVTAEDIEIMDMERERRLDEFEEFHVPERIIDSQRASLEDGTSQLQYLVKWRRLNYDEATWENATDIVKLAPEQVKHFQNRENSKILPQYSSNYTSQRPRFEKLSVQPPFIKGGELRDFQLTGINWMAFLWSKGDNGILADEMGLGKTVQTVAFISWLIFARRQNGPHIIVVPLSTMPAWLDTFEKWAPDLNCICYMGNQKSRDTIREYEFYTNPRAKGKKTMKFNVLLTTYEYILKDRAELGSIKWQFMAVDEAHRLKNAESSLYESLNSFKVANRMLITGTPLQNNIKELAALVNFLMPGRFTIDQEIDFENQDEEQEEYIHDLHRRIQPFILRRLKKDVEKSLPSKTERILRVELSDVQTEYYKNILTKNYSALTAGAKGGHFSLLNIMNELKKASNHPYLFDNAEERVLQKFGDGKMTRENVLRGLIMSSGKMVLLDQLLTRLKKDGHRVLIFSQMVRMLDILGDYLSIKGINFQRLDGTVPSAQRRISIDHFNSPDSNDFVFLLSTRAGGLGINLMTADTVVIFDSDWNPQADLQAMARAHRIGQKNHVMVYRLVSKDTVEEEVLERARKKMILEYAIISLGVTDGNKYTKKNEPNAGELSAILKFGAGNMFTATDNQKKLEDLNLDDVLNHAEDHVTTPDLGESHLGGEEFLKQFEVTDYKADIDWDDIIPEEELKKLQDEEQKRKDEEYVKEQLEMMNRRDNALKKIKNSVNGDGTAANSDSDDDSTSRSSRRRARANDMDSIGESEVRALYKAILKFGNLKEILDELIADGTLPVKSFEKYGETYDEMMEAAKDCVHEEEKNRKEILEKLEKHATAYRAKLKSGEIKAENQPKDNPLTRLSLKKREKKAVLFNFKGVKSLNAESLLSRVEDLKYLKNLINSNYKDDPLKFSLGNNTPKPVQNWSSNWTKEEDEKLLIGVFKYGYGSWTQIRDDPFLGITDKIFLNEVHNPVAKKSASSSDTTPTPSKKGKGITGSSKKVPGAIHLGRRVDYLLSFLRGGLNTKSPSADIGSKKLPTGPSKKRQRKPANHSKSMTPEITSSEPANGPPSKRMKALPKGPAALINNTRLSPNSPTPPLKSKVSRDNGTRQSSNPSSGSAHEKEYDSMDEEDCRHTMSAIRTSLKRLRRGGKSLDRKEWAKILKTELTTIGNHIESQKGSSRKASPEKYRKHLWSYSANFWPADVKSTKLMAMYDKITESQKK

Sequence of Protein translocase subunit SecA (Escherichia coli (strain K12)) (P10408 whole entry): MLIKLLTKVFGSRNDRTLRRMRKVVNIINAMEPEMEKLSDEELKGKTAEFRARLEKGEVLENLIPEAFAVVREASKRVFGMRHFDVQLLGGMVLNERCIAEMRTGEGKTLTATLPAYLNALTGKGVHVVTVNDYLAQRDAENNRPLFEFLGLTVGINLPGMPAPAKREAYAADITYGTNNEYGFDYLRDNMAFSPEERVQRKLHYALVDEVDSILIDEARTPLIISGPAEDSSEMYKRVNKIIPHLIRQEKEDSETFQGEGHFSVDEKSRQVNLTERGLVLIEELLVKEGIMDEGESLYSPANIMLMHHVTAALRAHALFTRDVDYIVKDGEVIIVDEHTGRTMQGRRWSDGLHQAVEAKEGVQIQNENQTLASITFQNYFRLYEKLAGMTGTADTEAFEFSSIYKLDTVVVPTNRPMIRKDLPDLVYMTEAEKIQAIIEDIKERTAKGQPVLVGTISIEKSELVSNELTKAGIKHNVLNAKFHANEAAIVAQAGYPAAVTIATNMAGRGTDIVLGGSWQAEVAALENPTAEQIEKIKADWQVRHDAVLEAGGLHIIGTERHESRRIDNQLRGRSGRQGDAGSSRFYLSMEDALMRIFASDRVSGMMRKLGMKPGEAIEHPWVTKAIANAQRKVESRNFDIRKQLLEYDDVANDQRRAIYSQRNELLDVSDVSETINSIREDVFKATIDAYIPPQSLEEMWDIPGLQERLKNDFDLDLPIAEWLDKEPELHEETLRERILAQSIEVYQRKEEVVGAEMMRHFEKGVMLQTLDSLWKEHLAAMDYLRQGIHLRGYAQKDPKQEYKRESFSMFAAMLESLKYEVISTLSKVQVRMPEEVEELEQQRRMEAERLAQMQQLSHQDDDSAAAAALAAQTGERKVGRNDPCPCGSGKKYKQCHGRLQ

Row | SMILES | Percent Effect [1] [%] | Percent Effect [2] [%] | Percent Effect [3] [%] | Percent Effect [4] [%] | Percent Effect (Trypanosoma cruzi) [%] | Percent Effect [5] [%] | Percent Effect [6] [%] | Percent Effect (Homo sapiens) [%] | Percent Effect [7] [%] | Percent Effect [8] [%] | Percent Effect [9] [%]
1 | O=C(O)[C@]12CCCN(Cc3ccncc3)[C@@H]1CCN(c1cnccn1)C2 | -3.31 | 2.67 | -1.2 | -3.96 | -6.91 | -0.521 | 21.6 | 22 | -0.546 | 1.24 | -6.37
2 | O=C([C@H]1C[C@H]2OCC[C@H]2N(C(=O)c2ccncc2)C1)N1CCCCO1 | -6.09 | 16 | -5.71 | -0.495 | 6.56 | -43.9 | 6.33 | -5.77 | 4.17 | 5 | -6.72
3 | COc1ccc(OC)c(CCNC(=O)NC(C)Cn2ccnc2)c1 (configuration not stated) | -2.99 | 10.5 | -9.22 | -3.09 | -9.77 | -6.13 | 5.35 | 34.6 | -1.47 | 4.88 | -5.83
4 | Cc1nc(C)n(CC2CCCN2CCOc2ccc(C#N)cc2)n1 (configuration not stated) | -3.7 | 2.53 | -2.42 | 10.4 | 7.27 | 1.9 | 1.06 | 17.9 | 6.4 | 11.4 | -5.17
5 | COc1ccc(C2=CCN(C(=O)CN(C)CC(N)=O)CC2)cc1 | -1.62 | 5.06 | 0.216 | -0.305 | -19.4 | 6.46 | 9.42 | 16.9 | 3.45 | 8.86 | -6.22
6 | COCCc1noc(CNCC2CCCN2c2cccnn2)n1 (configuration not stated) | -4.29 | 18.2 | -3.94 | -5.52 | 4.41 | -5.68 | 20.8 | 2.37 | 10.5 | 32.9 | -23.1
7 | Cc1cccc(CN2C(=O)CO[C@@H]3CN(CCO)C[C@H]32)c1 | 1.05 | 10.8 | -5.9 | -3.44 | 4.88 | 26.2 | 12.1 | 10.1 | 6.93 | 8.54 | 1.31
8 | CCc1nnc(CNCC2CCN(CC(O)c3ccccc3)CC2)o1 (configuration not stated) | -4.81 | 19 | -3.87 | -2.88 | -2.15 | -7.1 | 11.5 | 14 | -2.08 | 12.7 | -30.3
9 | Cc1cc(C)n(CC2CCCN2CCCS(=O)(=O)N(C)C)n1 (configuration not stated) | -1.98 | 16.2 | -6.22 | 14 | 5.99 | 11.9 | 13.6 | 8.21 | 4.76 | 19.5 | -4.54
10 | O=C1[C@H]2CN(c3ncccn3)C[C@H]2CN1Cc1ccncc1 | -4.5 | -2.7 | 1.46 | -4.76 | -2.34 | -0.417 | 3.97 | -1.92 | 3.96 | -3.66 | -3.35
11 | CN1CCN(Cc2cn3c(n2)CN(C(=O)N2CCOCC2)CC3)CC1 | -6.56 | 5.2 | 1.33 | 22.1 | 3.25 | -5.52 | 0.499 | -12.5 | 4.3 | 11.1 | 0.336
12 | CCc1ccc(S(=O)(=O)Nc2cn(C)cc(Br)c2=O)cc1 | -3.35 | 5.41 | -3.87 | 18.4 | 4.25 | -0.952 | 11.6 | 6.27 | 2.65 | 12.2 | -5.04
13 | O=C(c1cccc(N2CCCC2=O)c1)N1CCCC(n2cncn2)C1 (configuration not stated) | -5.98 | 13.5 | -31.2 | 2.17 | -1.6 | -1.6 | -0.18 | 7.08 | 8.37 | 13.6 | -5.4
14 | Cc1cccc(C)c1NC(=O)CCNC(=O)c1ccoc1 | -3.75 | 18.2 | 5.22 | -2.96 | 1.27 | 0.21 | 20.3 | 16 | 10.5 | 14.1 | -8.58
15 | O=C1O[C@@H]2CN(Cc3cccc(F)c3)C[C@@H]2N1CCCN1CCOCC1 | -1.1 | 10.7 | 4.3 | 9.62 | 2.82 | 12.5 | 21.3 | 9.55 | 3.83 | 21 | -10.6
16 | Cc1cc(C)n(CC2CN(CC(=O)Nc3c(C)n[nH]c3C)CCO2)n1 (configuration not stated) | -3.28 | 15.6 | 2.77 | 0.0825 | -8.61 | 0 | 10.5 | 24.1 | 6.8 | 12.2 | -3.32
17 | N#CCCCS(=O)(=O)N1CCCC1CC(=O)c1cccs1 (configuration not stated) | -2.19 | 2.7 | -3.83 | 2.31 | -1.93 | -3.81 | 3.1 | -1.42 | -0.529 | -4.88 | -0.34

Reference: ChEMBL document CHEMBL3988442, “University of Dundee, Small-Polar-MMV Screening Library” (2021)
